Reference: PubChem BioAssay (Tox21)
“And” between values parts separate entries of the source, which are not always exact repeats. Identical values can stand only once. Results filed as inconclusive are left out. The source made the active and inactive calls. Calls come from the whole dose curve; as a rule, active = well fitted curve in the direction sought with a large enough effect in the repeat runs; inconclusive = weak or mixed curves; inactive = no such curve, though single readings can be large; an effect the other way counts as inactive or inconclusive.

How the values were obtained:
[1] = qHTS RealTime-Glo MT Cell Viability Assay in HEK293 cells - 16 hour (AID 1224872); note: nearly all actives have a fitted effect of over 50% in size; note: potency is the fitted concentration of half-maximal effect
Method in brief: (§1)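 Quantitative high-throughput screen of the Tox21 10K library in HEK293: cells and RealTime-Glo reagents plated together, compound added at 5 h, luminescence monitored through 40 h at 37 C.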

[2] = qHTS RealTime-Glo MT Cell Viability Assay in HepG2 cells - 8 hour (AID 1224873); note: nearly all actives have a fitted effect of over 55% in size; note: potency is the fitted concentration of half-maximal effect
Method in brief: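 HepG2 cells mixed with RealTime-Glo MT reagents (NanoLuc plus cell-permeant prosubstrate) were seeded at 600 cells/well, incubated 5 h at 37 C/5% CO2, then pinned with compounds in DMSO; nonlytic luminescence tracked viability during 40 h treatment.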

[3] = qHTS RealTime-Glo MT Cell Viability Assay in HEK293 cells - 40 hour (AID 1224874); conditions: RealTime-Glo luminescence; max response: hits give low values; note: nearly all actives have a fitted effect of over 50% in size; note: potency is the fitted concentration of half-maximal effect
Method in brief: (§2)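 Viable HEK293 cells reduce a cell-permeant prosubstrate; the product diffuses out and is consumed by NanoLuc in the medium to give light. Compounds went in after a 5 h incubation and plates were read over the treatment course.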

[4] = A CellTox Green Cytotoxicity Assay to monitor cytotoxicity in HEK293 cells - 24 hour (AID 1224875); note: nearly all actives have a fitted effect of over 45% in size; note: potency is the fitted concentration of half-maximal effect
Method in brief: (§3)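 Fluorescence intensity, read at 0, 8, 16, 24, 32 and 40 h of compound treatment, reflected dye binding to DNA of dead HEK293 cells; compounds (23 nL, DMSO) were added 5 h after plating cells with reagent.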

[5] = A CellTox Green Cytotoxicity Assay to monitor cytotoxicity in HepG2 cells - 16 hour (AID 1224876); note: nearly all actives have a fitted effect of over 45% in size; note: potency is the fitted concentration of half-maximal effect
Method in brief: (§4)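 Using 1536-well format, dye-containing HepG2 suspension was seeded, allowed 5 h at 37 C/5% CO2, dosed by pintool with compounds, positive and negative controls, and imaged for fluorescence across 40 h.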

[6] = qHTS RealTime-Glo MT Cell Viability Assay in HepG2 cells - 32 hour (AID 1224877); note: nearly all actives have a fitted effect of over 55% in size; note: potency is the fitted concentration of half-maximal effect
Method in brief: (§5)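 Compound treatment began 5 h after plating HepG2 cells (600/well) with NanoLuc luciferase and prosubstrate. Plates stayed at 37 C for 40 h; luminescence was captured at six time points, 0 h through 40 h.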

[7] = A CellTox Green Cytotoxicity Assay to monitor cytotoxicity in HepG2 cells - 24 hour (AID 1224878); note: nearly all actives have a fitted effect of over 45% in size; note: potency is the fitted concentration of half-maximal effect
Method in brief: as §4

[8] = A CellTox Green Cytotoxicity Assay to monitor cytotoxicity in HepG2 cells - 40 hour (AID 1224879); note: nearly all actives have a fitted effect of over 40% in size; note: potency is the fitted concentration of half-maximal effect
Method in brief: as §4

[9] = qHTS RealTime-Glo MT Cell Viability Assay in HEK293 cells - 0 hour (AID 1224880); note: top concentration of the series differs between compounds; nearly all actives have a fitted effect of over 45% in size
Method in brief: as §2

[10] = A CellTox Green Cytotoxicity Assay to monitor cytotoxicity in HEK293 cells - 32 hour (AID 1224881); note: nearly all actives have a fitted effect of over 40% in size; note: potency is the fitted concentration of half-maximal effect
Method in brief: as §3

[11] = A CellTox Green Cytotoxicity Assay to monitor cytotoxicity in HepG2 cells - 0 hour (AID 1224882); note: nearly all actives have a fitted effect of over 35% in size; note: potency is the fitted concentration of half-maximal effect
Method in brief: as §4

[12] = A CellTox Green Cytotoxicity Assay to monitor cytotoxicity in HepG2 cells - 32 hour (AID 1224883); note: nearly all actives have a fitted effect of over 50% in size; note: potency is the fitted concentration of half-maximal effect
Method in brief: as §4

[13] = A CellTox Green Cytotoxicity Assay to monitor cytotoxicity in HEK293 cells - 8 hour (AID 1224884); note: nearly all actives have a fitted effect of over 35% in size; note: potency is the fitted concentration of half-maximal effect
Method in brief: as §3

[14] = qHTS RealTime-Glo MT Cell Viability Assay in HepG2 cells - 16 hour (AID 1224885); note: nearly all actives have a fitted effect of over 50% in size; note: potency is the fitted concentration of half-maximal effect
Method in brief: as §5

[15] = qHTS RealTime-Glo MT Cell Viability Assay in HEK293 cells - 24 hour (AID 1224886)
Method in brief: as §1

[16] = qHTS RealTime-Glo MT Cell Viability Assay in HEK293 cells - 8 hour (AID 1224887); note: nearly all actives have a fitted effect of over 50% in size; note: potency is the fitted concentration of half-maximal effect
Method in brief: as §2

[17] = A CellTox Green Cytotoxicity Assay to monitor cytotoxicity in HEK293 cells - 16 hour (AID 1224888); note: nearly all actives have a fitted effect of over 35% in size; note: potency is the fitted concentration of half-maximal effect
Method in brief: as §3

[18] = A CellTox Green Cytotoxicity Assay to monitor cytotoxicity in HepG2 cells - 8 hour (AID 1224890); note: nearly all actives have a fitted effect of over 45% in size; note: potency is the fitted concentration of half-maximal effect
Method in brief: as §4

[19] = qHTS assay to identify small molecule antagonists of the estrogen receptor alpha (ER-alpha) signaling pathway using the BG1 cell line in the presence of 0.1 nM 17-beta-estradiol - cell viability counter screen (AID 1259241); note: nearly all actives have a fitted effect of over 40% in size; note: potency is the fitted concentration of half-maximal effect
Method in brief: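 Viability in VM7Luc4E2 cells after 22 hr compound exposure under 0.1 nM 17beta-estradiol stimulation, by CellTiter-Fluor.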

[20] = qHTS RealTime-Glo MT Cell Viability Assay in HepG2 cells - 0 hour (AID 1224889); note: nearly all actives have a fitted effect of over 50% in size
Method in brief: as §5
% is set by controls: 0 for no effect and ±100 for the full control effect.

Cc1ccc(N/N=c2\c(=O)cc/c(=N\Nc3ccc(S(=O)(=O)O)cc3)c2=O)c(C)c1
inactive: Potency [1] | Potency [2] | max response [3] 1.45% | Potency [4] | Potency [5] | Potency [6] | Potency [7] | Potency [8] | Potency [9] | Potency [10] | Potency [11] | Potency [12] | Potency [13] | Potency [14] | Potency [15] | Potency [16] | Potency [17] | Potency [18]
active: Potency [19] 27.3 µM

CCCC(=O)OCCc1ccccc1
active: Potency [4] 43.6 µM | Potency [5] 43.6 µM | Potency [7] 43.6 µM | Potency [8] 49 µM | Potency [10] 49 µM | Potency [11] 38.9 µM | Potency [12] 43.6 µM | Potency [13] 38.9 µM | Potency [17] 43.6 µM | Potency [18] 43.6 µM
inactive: Potency [1] | Potency [2] | max response [3] 5.68% | Potency [6] | Potency [9] | Potency [14] | Potency [15] | Potency [16] | Potency [20]

OCC(F)(F)F
inactive: Potency [1] | Potency [2] | max response [3] 19.1% | Potency [4] | Potency [5] | Potency [6] | Potency [7] | Potency [8] | Potency [9] | Potency [10] | Potency [11] | Potency [12] | Potency [13] | Potency [14] | Potency [15] | Potency [16] | Potency [17] | Potency [20] | Potency [18] | Potency [19]

CC(=O)CC(=O)Nc1ccc(S(=O)(=O)O)cc1
inactive: Potency [1] | Potency [2] | max response [3] 0.915% | Potency [4] | Potency [5] | Potency [6] | Potency [7] | Potency [8] | Potency [9] | Potency [10] | Potency [11] | Potency [12] | Potency [13] | Potency [14] | Potency [15] | Potency [16] | Potency [17] | Potency [20] | Potency [18] | Potency [19]

CCO[Si](OCC)(OCC)OCC
inactive: Potency [1] | Potency [2] | max response [3] 3.28% | Potency [4] | Potency [5] | Potency [6] | Potency [7] | Potency [8] | Potency [9] | Potency [10] | Potency [11] | Potency [12] | Potency [13] | Potency [14] | Potency [15] | Potency [16] | Potency [17] | Potency [20] | Potency [18]

CC(C)NC[C@@H](O)COc1ccc(CC(N)=O)cc1
inactive: Potency [1] | Potency [2] | max response [3] -0.295% | Potency [4] | Potency [5] | Potency [6] | Potency [7] | Potency [8] | Potency [9] | Potency [10] | Potency [11] | Potency [12] | Potency [13] | Potency [14] | Potency [15] | Potency [16] | Potency [17] | Potency [20] | Potency [18] | Potency [19]

NC(=O)c1cccc([N+](=O)[O-])c1
inactive: Potency [1] | Potency [2] | max response [3] -0.169% | Potency [4] | Potency [5] | Potency [6] | Potency [7] | Potency [8] | Potency [9] | Potency [10] | Potency [11] | Potency [12] | Potency [13] | Potency [14] | Potency [15] | Potency [16] | Potency [17] | Potency [18] | Potency [19]

O=C1C(c2[nH]c3ccc(S(=O)(=O)O)cc3c2O)=Nc2ccc(S(=O)(=O)O)cc21
inactive: Potency [1] | Potency [2] | max response [3] 10.2% | Potency [4] | Potency [5] | Potency [6] | Potency [7] | Potency [8] | Potency [9] | Potency [10] | Potency [11] | Potency [12] | Potency [14] | Potency [16] | Potency [17] | Potency [20] | Potency [18] | Potency [19]

CCCCCCCCCCCCCC[N+](C)(C)Cc1ccccc1
inactive: Potency [9] | Potency [11] | Potency [20] | Potency [19]
active: Potency [1] 19.8 µM and 9.52 µM and 12.6 mM | Potency [2] 55.8 µM and 21.3 µM | Potency [3] 3.14 µM and 3.01 µM and 1.58 mM | Potency [4] 39.5 µM and 21.3 µM and 17.8 mM | Potency [5] 49.7 µM and 23.9 µM and 17.8 mM | Potency [6] 24.9 µM and 13.4 µM | Potency [7] 39.5 µM and 16.9 µM and 17.8 mM | Potency [8] 22.2 µM and 15.1 µM and 14.1 mM | Potency [10] 39.5 µM and 19 µM and 17.8 mM | Potency [12] 35.2 µM and 15.1 µM and 14.1 mM | Potency [13] 55.8 µM and 21.3 µM and 20 mM | Potency [14] 49.7 µM and 21.3 µM and 17.8 mM | Potency [16] 49.7 µM and 20 mM | Potency [17] 44.3 µM and 23.9 µM and 20 mM | Potency [18] 26.8 µM and 20 mM
